Measured values from PubChem BioAssay AID1159580 (chemical genetic matrix, 2015).
Several values for one entry are separate records, joined by “and”; a condition that tells them apart may be missing. Identical values can stand only once. The campaign covered roughly 5,500 compounds. About 2,000 (36%) were called active. Not shown: some 18% with an inconclusive outcome. Cut-off read from the data, not from the text of the source: active = normalized growth mostly below about 0.91 (no sharp cut-off); inconclusive = no clear call, values can overlap the other calls; inactive = mostly above about 0.92. The list shows a part of the results.

Assay: chemical genetic growth profiling, strain panel (AID 1159580);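 note: tested at 20 µM; growth read once vehicle control cultures reached saturation at 30 °C; 1 = growth at the plate median or of vehicle wells; lower values mean less growth of the strain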
Settings: S. cerevisiae deletion strains, growth OD

Measured: normalized growth

N[C@@H](CCC(=O)N[C@@H](CS)C(=O)NCC(=O)O)C(=O)O
inactive: locus YAL021C, strain ccr4, hits give low values 1 | locus YAL026C, strain drs2, hits give low values 1.04 | locus YAL030W, strain snc1, hits give low values 0.986 | locus YBL061C, strain skt5, hits give low values 1.01 | locus YBR009C, strain hhf1, hits give low values 0.988 | locus YBR021W, strain FUR4, hits give low values 1.05 | locus YBR023C, strain chs3, hits give low values 1.01 | locus YBR171W, strain sec66, hits give low values 0.981 | locus YBR229C, strain ROT2, hits give low values 1.01 | locus YBR231C, strain swc5, hits give low values 0.972 | locus YBR279W, strain paf1, hits give low values 1 | locus YCL011C, strain gbp2, hits give low values 1.01 | locus YCL016C, strain dcc1, hits give low values 1.02 | locus YCL029C, strain bik1, hits give low values 0.998 | locus YCL061C, strain MRC1, hits give low values 0.99 | locus YCL069W, strain vba3, hits give low values 1.01 | locus YCR088W, strain abp1, hits give low values 0.998 | locus YDL005C, strain med2, hits give low values 0.985 | locus YDL035C, strain GPR1, hits give low values 1.01 | locus YDL040C, strain nat1, hits give low values 0.989 | locus YDL074C, strain BRE1, hits give low values 0.987 | locus YDL101C, strain DUN1, hits give low values 0.991 | locus YDL185W, strain tfp1, hits give low values 0.947 | locus YDL192W, strain arf1, hits give low values 0.988 | locus YDR001C, strain nth1, hits give low values 0.993 | locus YDR069C, strain doa4, hits give low values 0.975 | locus YDR101C, strain arx1, hits give low values 0.992 | locus YDR137W, strain rgp1, hits give low values 1.03 | locus YDR159W, strain sac3, hits give low values 0.943 | locus YDR162C, strain NBP2, hits give low values 0.998 | locus YDR195W, strain ref2 0.927 | locus YDR297W, strain sur2, hits give low values 0.984 | locus YDR318W, strain mcm21, hits give low values 0.993 | locus YDR334W, strain swr1, hits give low values 0.998 | locus YDR335W, strain msn5, hits give low values 0.987 | locus YDR388W, hits give low values 0.998 | locus YDR392W, strain spt3, hits give low values 1 | locus YDR502C, strain sam2, hits give low values 0.987 | locus YEL003W, strain gim4, hits give low values 0.992 | locus YEL037C, strain rad23, hits give low values 0.995 | locus YEL061C, strain CIN8 (second series), hits give low values 0.996 | locus YEL061C, strain CIN8, hits give low values 0.991 | locus YER015W, strain faa2, hits give low values 1 | locus YER016W, strain bim1, hits give low values 1.02 | locus YER110C, hits give low values 0.971 | locus YER111C, strain swi4, hits give low values 1.01 | locus YER155C, strain BEM2 (second series), hits give low values 0.963 | locus YER155C, strain BEM2, hits give low values 0.998 | locus YER167W, strain BCK2, hits give low values 1 | locus YFR010W, strain ubp6, hits give low values 1 | locus YGL078C, strain dbp3, hits give low values 0.99 | locus YGL086W, strain mad1, hits give low values 0.987 | locus YGL167C, strain pmr1, hits give low values 0.988 | locus YGL173C, strain kem1, hits give low values 0.977 | locus YGL227W, strain vid30, hits give low values 0.992 | locus YGL240W, strain doc1, hits give low values 0.973 | locus YGL248W, strain PDE1, hits give low values 0.999 | locus YGL253W, strain hxk2, hits give low values 1.02 | locus YGR135W, strain pre9, hits give low values 0.978 | locus YGR252W, strain gcn5, hits give low values 0.995 | locus YHR013C, strain ard1, hits give low values 0.996 | locus YHR027C, strain rpn1, hits give low values 1.01 | locus YHR030C, strain SLT2, hits give low values 0.992 and 0.922 | locus YHR079C, strain IRE1 (second series), hits give low values 0.985 | locus YHR079C, strain IRE1, hits give low values 0.928 | locus YHR094C, strain hxt1, hits give low values 0.996 | locus YHR129C, strain ARP1, hits give low values 1 | locus YHR142W, strain chs7, hits give low values 1.03 | locus YHR200W, strain rpn10, hits give low values 0.981 | locus YIL066C, strain RNR3, hits give low values 1.01 | locus YIL073C, strain SPO22, hits give low values 0.952 | locus YIL125W, strain kgd1, hits give low values 0.996 | locus YIR030C, strain dcg1, hits give low values 0.991 | locus YJL092W, strain hpr5, hits give low values 0.998 | locus YJL095W, strain BCK1 (second series), hits give low values 1.01 | locus YJL095W, strain BCK1, hits give low values 0.97 and 1.03 | locus YJL115W, strain asf1, hits give low values 0.972 | locus YJL129C, strain trk1, hits give low values 0.975 | locus YJL134W, strain LCB3, hits give low values 0.995 | locus YJL154C, strain vps35, hits give low values 0.998 | locus YJL164C, strain tpk1, hits give low values 1.01 | locus YJL166W, strain qcr8, hits give low values 0.973 | locus YJL168C, strain set2, hits give low values 0.994 | locus YJL187C, strain SWE1 (second series), hits give low values 0.987 | locus YJR043C, strain POL32, hits give low values 0.992 | locus YJR066W, strain TOR1, hits give low values 0.923
